# Test results as given in PubChem BioAssay AID720518 (National Center for Advancing Translational Sciences (NCATS), 2013).
# Inconclusive results are not listed. A call without a number means that no potency is given here. The source made the active and inactive calls. Calls follow the shape of the full dose curve.
# Assay: qHTS for Inhibitors of Cell Surface uPA Generation: Wild-type Protective Antigen (WT-PrAg) Counterscreen for Cherry-picked Compounds
# Potency is read from the fitted curve at half-maximal effect.
row,Compound,Potency
1,Cc1ccc([C@H]2C(C(=O)O)=CC[C@@H](c3cccc(C)c3)N2S(=O)(=O)c2ccc(C)cc2)cc1,inactive
2,COc1ccc([C@H]2CC(=O)C=C(c3ccc(CNC(=O)OC(C)(C)C)cc3)C2)cc1,inactive
3,CC1CCCC(NC(=O)CNC(=S)N(Cc2ccccc2)Cc2cccs2)C1C (configuration not stated),inactive
4,CC(=O)c1c(C)n(-c2ccccc2Br)c2ccc(O)cc12,inactive
5,O=C(COC(=O)/C=C/c1cccc(F)c1)Nc1ccccc1,inactive
6,CCc1cc(CC)c(/C=N/NC(N)=O)c(CC)c1,inactive
7,Cc1ccc(C)c(N2N=C(C(=O)N(CC(C)C)c3c(N)n(Cc4ccccc4)c(=O)[nH]c3=O)CCC2=O)c1,inactive
8,CCC(C(=O)NCc1ccc(C)cc1)c1ccccc1 (configuration not stated),inactive
9,CC(C)OC(=O)Nc1ccc(-c2ccc(NC(=O)OC(C)C)cc2Cl)c(Cl)c1,inactive
10,O=C(NCC1CCCO1)c1ccc(NC(=O)c2ccc([N+](=O)[O-])cc2)cc1 (configuration not stated),inactive
11,COc1ccc(C)cc1NC(=O)NNC(=O)C1CCC(C(C)(C)C)CC1 (configuration not stated),inactive
12,COc1ccc(OC)c(S(=O)(=O)N2CCC(NC(=O)c3ccccc3)CC2)c1,inactive
13,CC1(c2cccc([N+](=O)[O-])c2)CC(C)(C)N(C(=O)c2ccccc2)c2ccccc21 (configuration not stated),inactive
14,CCOc1ccc(CN2CCN(C(=O)Cc3ccccc3)CC2)cc1,inactive
15,COc1cc(NC(=S)NCCc2ccc(S(N)(=O)=O)cc2)c(OC)cc1Cl,inactive
16,CCCNC(=O)C1CCC(CNS(=O)(=O)c2ccc3c(c2)CC(C)N3C(C)=O)CC1 (configuration not stated),inactive
17,CN(C(=O)CCn1c(=S)oc2ccccc21)c1ccc(F)cc1,inactive
18,O=C(c1cc(COc2c(F)cccc2F)on1)N1CCc2ccccc2C1,inactive
19,COc1cccc(CNC(=O)C2CCCN(S(=O)(=O)c3ccc4c(c3)C(C)(C)C(=O)N4C)C2)c1 (configuration not stated),inactive
20,CC(=O)c1ccc(OCCCCOc2ccc(C(C)=O)cc2)cc1,inactive
21,COc1ccc(-c2cc(-c3ccccc3)nc3ncnn23)cc1,inactive
22,N#CCCN(C(=O)COC(=O)c1ccc2c(c1)NC(=O)CS2)c1ccc2c(c1)OCCO2,inactive
23,CCO[C@H]1OC(C(=O)N2CCCCCCC2)=C[C@@H](c2ccc(C(F)(F)F)cc2)[C@@H]1CCCO,inactive
24,O=C(CNC(=O)c1ccc(Br)o1)NNC(=O)c1ccccc1,inactive
25,Cc1ccccc1NC(=O)N1CCN(c2ncccn2)CC1,inactive
26,O=C(CCN1CCN(c2ccccc2F)CC1)Nc1ccc(F)cc1,inactive

row,Compound,Potency
1,Cn1c(=O)c2c(ncn2CCO)n(C)c1=O,inactive
2,CC(C)C(=O)Nc1nnc(SCc2cccc(F)c2)s1,inactive
3,COCCNC(=O)C(c1c[nH]c2ccccc12)N(C(=O)c1snc(C(N)=O)c1N)c1cccc(OC)c1 (configuration not stated),inactive
4,CCOC(=O)C1CCN(S(=O)(=O)c2c[nH]c(=O)[nH]c2=O)CC1,inactive
5,COc1ccc2c(ccn2S(=O)(=O)c2ccccc2)c1,inactive
6,CCC(NC(=S)NCc1ccc(F)cc1)c1ccccc1 (configuration not stated),inactive
7,C=CS(=O)(=O)c1ccc(Oc2ccc(S(=O)(=O)C=C)cc2)cc1,65.6 µM (active)
8,C[C@H](O)[C@@H]1C(=O)N2CCc3ccc(-c4cccc(F)c4)cc3[C@@H]2C[C@@H]1N(C)C(=O)C(C)(C)C,inactive
9,COc1ccc(-c2nn(CCC#N)cc2C(=O)Nc2ccccc2)cc1OC,inactive
10,C/C(=N\NC(=O)c1cccc([N+](=O)[O-])c1)c1cccnc1,inactive
11,CC(C)(C)C(=O)NCCc1nc2ccccc2n1CC(=O)c1ccc(Cl)cc1,inactive
12,COc1ccc(C[C@@H]2OC3(C=CC(=O)C=C3)O[C@H]2Cc2ccc(OC)cc2)cc1,inactive
13,CC(C)(O)C#Cc1ccc(C(=O)N2CCCC(CCC(=O)NCc3ccccc3F)C2)cc1 (configuration not stated),inactive
14,O=C(CCS(=O)(=O)c1ccc2c(c1)NC(=O)CS2)NCCc1ccc(Cl)cc1,inactive
15,CCN(CC)S(=O)(=O)c1ccc(C(=O)Nc2cccc(C)c2)cc1,inactive
16,COC(=O)c1ccccc1NC(=O)Nc1nnc(N2CCCCC2C)s1 (configuration not stated),58.5 µM (active)
17,CC1(CC(=O)N/N=C/c2cc(Br)c(O)cc2O)OCCO1,inactive
18,Cc1ccc2oc(C(=O)N(Cc3ccc(N(C)C)cc3)C3CCS(=O)(=O)C3)c(C)c2c1 (configuration not stated),inactive
19,Cc1ccc(Cl)c(N/C=C/C(=O)c2ccccc2)c1,inactive
20,Cc1cccc(-c2nc(CS(=O)CC(=O)NCc3cccs3)c(C)o2)c1 (configuration not stated),inactive
21,Cc1ccc2c(c1)N(CC(=O)NCCCc1ccccc1)C(=O)c1cccnc1O2,inactive
22,CN(CCC#N)C(=S)Nc1ccc(Oc2ccccc2)cc1,inactive
23,COC(=O)C1C(=O)c2c([nH]c(C(=O)OC3CCCCC3)c2C)CC1C (configuration not stated),inactive
24,CC(=O)Nc1c2c(nn1-c1cccc(C)c1)CSC2,inactive
25,CN(CCCNC(=O)Cn1cccc1C(=O)c1ccccc1)C1CCCCC1,inactive
26,Cc1ccc(NS(=O)(=O)c2c(C)nc3sccn3c2=O)c(C)c1,inactive
